IMPase Li inh – qHTS Assay for Identifying the Cell-Membrane Permeable IMPase Inhibitors: Potentiation with Lithium; CHO-M1 cells, IP1 TR-FRET (IP-One), carbachol + lithium; Potency, µM (titrated, usually from 59.4 µM), without a hit: at the top dose activity, negative = IMPase inhibition, most hits filed as inhibitors; 210,000 compounds, 0.35% hits;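 further: IP1 builds up when IMPase is blocked and the TR-FRET signal falls; potency means the concentration at half of the fitted maximal effect; plate controls were basal vehicle for no effect and high inhibitor control for full effect; nearly all actives have a fitted effect of over 50% in size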
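Steps: plate 2000 CHO-M1 cells per well and culture 16–30 h; add compound and lithium; incubate 30 min, 37C; add d2-IP1 tracer and Eu cryptate anti-IP1 antibody in lysis buffer; read after 10 min at room temperature.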
PTAP TSG101 blk – qHTS Assay for Iinhibitors of HIV-1 Budding by Blocking the Interaction of PTAP/TSG101; Tumor susceptibility gene 101 protein (Homo sapiens), Q99816; Fluorescence polarization, FITC-PTAP peptide / Tsg101 binding; Potency, µM (titrated, usually from 115 µM), for inactives: top-dose activity change, negative = inhibition, usual class: inhibitors; 340,000 tested, under 10 active; AID 493005, 2010; active means well fitted inhibition curve with a large enough effect in the main read-out, with a control signal flat, not every such curve was filed as active; inconclusive means small, poorly fitted or top-dose-only effect, or effect the other way, or a change in a side signal; inactive means no such curve, though single readings can be large or run the other way; further: potency means the concentration at half of the fitted maximal effect; % of control where 0% means no effect
Target sequence (Q99816 whole entry, looked up): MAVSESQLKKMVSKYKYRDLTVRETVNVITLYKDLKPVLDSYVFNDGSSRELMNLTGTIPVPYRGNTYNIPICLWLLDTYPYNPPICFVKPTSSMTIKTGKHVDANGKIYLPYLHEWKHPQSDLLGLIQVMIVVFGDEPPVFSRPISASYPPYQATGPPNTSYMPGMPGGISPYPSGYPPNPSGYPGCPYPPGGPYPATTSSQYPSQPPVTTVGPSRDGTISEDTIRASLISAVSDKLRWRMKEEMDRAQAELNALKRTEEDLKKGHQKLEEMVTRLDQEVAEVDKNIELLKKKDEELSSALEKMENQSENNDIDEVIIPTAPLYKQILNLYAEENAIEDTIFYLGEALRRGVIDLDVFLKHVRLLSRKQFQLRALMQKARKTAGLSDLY
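Compounds were pin-transferred onto Tsg101 binding domain (10 uM final) in HEPES pH 7.5 buffer, then FITC-PTAP peptide was added at 50 nM final. After 20 min at RT, polarization reported peptide displacement across a qHTS concentration series.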
CBFb-RUNX1 inh – qHTS Assay for Compounds Blocking the Interaction Between CBF-beta and RUNX1 for the Treatment of Acute Myeloid Leukemia | Runt-related transcription factor 1 (Homo sapiens) + Core-binding factor subunit beta … | AlphaScreen CBFb-His/RUNX1-biotin binding, biochemical | Potency, µM (top dose mostly 59.8 µM), inactives show top-dose activity, negative = inhibition, hits mostly inhibitors | 230,000 tested, under 10 active | AID 1477, 2009; further: % of control where 0% means no effect
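Inhibition was taken as any reduction in AlphaScreen signal from the CBF-beta–RUNX1 pair (His and biotin tags, 30 nM each), measured after compound (15 min) and bead (90 min) incubations at room temperature.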
A-T KAP1 phos – qHTS Assay for Identifying a Potential Treatment of Ataxia-Telangiectasia. F2112 A-T fibroblasts, KAP-1 phosphorylation AlphaLISA; neocarzinostatin DNA damage 30 min before lysis. Potency, µM (series often up to 57.5 µM), without a hit: at the highest dose activation, most hits filed as activators. 320,000 compounds, 0.19% hits. AID 485349, 2010; further: potency means the concentration at half of the fitted maximal effect; % of control where 0% means no effect; nearly all actives have a fitted effect of over 45% in size
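hTERT-immortalized A-T patient fibroblasts (F2112), 500 cells/well in OPTI-MEM, 1% FBS, got compounds for 60 min, then NCS for 30 min at 37C. Lysates were then assayed for phospho-KAP-1 by AlphaLISA (anti-pKAP1 donor, anti-KAP1 acceptor beads), 6 hr at 25C.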
* = called active by the depositor; u = inconclusive; x = no result given; [ ] = dose if it differs, or a comment. Rows were chosen to be rich in hits. Some 0.37% of all compounds tested hit in one or more screens of this group. Unless noted, the call rests on the fitted dose curve; in most records, active means well fitted curve in the direction sought with a large enough effect; inconclusive means small, poorly fitted or top-dose-only effect, or another doubt; inactive means no such curve, though single readings can be large; an effect the other way counts as inactive or inconclusive.

SMILES	IMPase Li inh	PTAP TSG101 blk	CBFb-RUNX1 inh	A-T KAP1 phos
Cc1c(C)c([N+](=O)[O-])c(C)c(C)c1N	x	-3.4%	x	x
CC[C@H]1C(c2cccc(Cl)c2)=NN(c2ccccc2)[C@@H]1CO	22.4µM*	x	u	x
Cc1ccc2c(c1)-c1ccccc1S(=O)(=O)N2	21.3%[38.3 µM]	-2.1%	5.3%	-2.5%
COc1ccc(C(CNC(=O)Cc2ccc(-c3ccccc3)cc2)N(C)C)cc1 (stereo unspecified)	x	0.7%	x	0.6%
COc1ccc2c(c1)[nH]c1c(=O)n(CCN3CCCC3)cnc12	15.8%[38.3 µM]	-3.2%	6.5%	1.0%
CCCC(=O)Nc1nn(CC(C)C)c2nc3cc(C)ccc3cc12	x	-0.2%	x	0.0%
CCSc1nc2ccccc2n1C(=O)/C=C/c1ccc(OC)c(OC)c1	18.7%	-0.4%	-24.8%	22.4µM*
O=c1oc2cc(O)ccc2c2ccccc12	12.6µM*	3.8%	0.1%	-3.5%
CCOc1ccc(/C(O)=C2/C(=O)C(=O)N(CCOCCO)C2c2ccccn2)cc1 (stereo unspecified)	8.91µM*	-5.0%	5.7%	-0.5%
CCOC(=O)CSc1nc2cc(OCC)ccc2cc1C#N	u	6.2%	20.9%	-0.4%
COc1ccc(N2CSC3=C(C#N)C(c4cccs4)CC(=O)N3C2)cc1 (stereo unspecified)	12.6µM*	-4.5%	-0.8%	u
COC(=O)c1cc(Br)c(=O)n(-c2nccs2)c1	10µM*	6.2%	6.6%	-10.9%
CCC(C)NC(=O)c1cn(CCOC)c(=O)c2c1c1ccccc1n2C (stereo unspecified)	x	-0.7%	x	8.91µM*
COc1ccc(CCNC(=O)CN(C)S(=O)(=O)c2ccc(Br)s2)cc1OC	-0.8%	-3.9%	1.4%	-0.8%
Cc1ccccc1C(=O)Nc1nnc(CC(=O)N/N=C/c2cn(Cc3ccccc3)c3ccccc23)s1	x	1.4%	u	1.4%
O=C1C(NS(=O)(=O)c2cccs2)=C(N2CCOCC2)C(=O)c2ccccc21	x	0.4%	-17.2%	7.08µM*
CCOC(=O)N1CCN(c2c(-c3ccc(C(C)C)cc3)c(=O)c2=O)CC1	-19.5%[38.3 µM]	0.0%	0.4%	-0.6%
CCCn1nc(NC(=O)C2CCCO2)c2cc3cc(C)ccc3nc21 (stereo unspecified)	3.3%[38.3 µM]	-0.8%	4.0%	29.1%
O=C(O)C1CCC(Cn2c(SCc3cc(=O)n4cc(Br)ccc4n3)nc3ccsc3c2=O)CC1 (stereo unspecified)	10µM*	-5.6%	-1.6%	3.6%
CCOC(=O)CSc1nc(-c2ccccc2)nc2ccc(F)cc12	10µM*	-1.5%	u	22.5%
Cc1cc(SCCC(=O)O)nc2c(C)cccc12	10µM*	1.4%	7.2%	1.0%
CN(C)c1cc(Nc2ccc(O)cc2)c([N+](=O)[O-])c2nonc12	x	-7.4%	-0.4%	7.08µM*
CCCCNS(=O)(=O)c1ccc2nc(-c3cccnc3)cc(C(=O)NCCCOCC)c2c1	11.2µM*	x	-7.8%	-1.5%
O=C(NC12CC3CC(CC(C3)C1)C2)c1cccc(OC(F)F)c1	x	-1.4%	x	3.98µM*
O=C(COC(=O)c1cc(-c2ccccc2Cl)nc2ccccc12)Nc1ncc(C(F)(F)F)cc1Cl	10µM*	-0.2%	u	-4.9%
SMILES	IMPase Li inh	PTAP TSG101 blk	CBFb-RUNX1 inh	A-T KAP1 phos
COc1ccc(CCn2c(SCC(=O)Nc3cc(C)on3)nc3ccsc3c2=O)cc1OC	11.2µM*	-1.1%	7.2%	-6.7%
CN(C)c1ccc(-c2nnn(CC(=O)Nc3ccccc3N3CCOCC3)n2)cc1	7.5%[38.3 µM]	-5.2%	-7.2%	-11.2%
O=C(Nc1ccc2c(c1)CCC2)C1COc2ccccc2O1 (stereo unspecified)	10.0%	-3.2%	u	23.4%
COc1ccc(C2=NN(c3ccccc3)C(c3ccc(OC)c(OC)c3)C2)cc1 (stereo unspecified)	x	-0.7%	x	u
Cc1ccc2nc(SCC(=O)NCc3ccco3)c(C#N)cc2c1	u	-2.9%	-0.6%	-12.9%
O=C(CSc1nnc(COc2ccccc2Cl)o1)NC(=O)NC1CCCC1	4.6%[38.3 µM]	-4.5%	0.6%	1.8%
Cc1nn(-c2ccccc2)c(Cl)c1/C=C(/CC(=O)O)c1nc2ccccc2s1	x	-7.5%	x	x
CCc1ccc(NC(=O)CNCc2ccc(OC)c(OC)c2)cc1	x	-4.9%	x	0.708µM*
Cc1cccc(NC2=NC(=S)N(c3ccc(C(=O)O)cc3)C23CCCCC3)c1	-25.9%[38.3 µM]	-1.7%	-0.2%	-0.9%

Compound activity as filed in PubChem BioAssay.
